Our source for the outcome and AC50 values is PubChem BioAssay (EPA / NIEHS).

“And” between values parts separate entries of the source, which are not always exact repeats. Identical values can stand only once. Results filed as inconclusive are left out. Where a structure was tested more than once in an assay, its records may differ in their call. The source made the active and inactive calls. Rule for the calls: active = hit-call score of the fitted dose curve at least 0.9, where 1 is the maximum; inconclusive = response in the unintended direction; inactive = score below 0.9.

Assay [1] addresses Cellular tumor antigen p53 (Homo sapiens) (UniProt P04637). In words: TOX21_p53_BLA_p2_ratio: Tox21 HCT-116 p53 Agonism Beta-lactamase Assay, Ratio, Phase 2 (AID 2283592). An outline of the steps: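 DMSO-normalized, positive-direction endpoint derived from the 460 nm/530 nm FRET ratio in HCT116 p53 beta-lactamase reporter cells exposed 16 h at 37C and loaded with CCF4-AM for 2 h.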

Assay [2] has the same target. Description: TOX21_p53_BLA_p4_ratio: Tox21 HCT-116 p53 Agonism Beta-lactamase Assay, Ratio, Phase 4 (AID 2283601). A digest of the protocol:
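HCT-116 p53 beta-lactamase reporter cells (4000/well) preincubated 5 h, then compound (217-fold dilution of DMSO stock) for 16 h at 37C. CCF4-AM substrate added 2 h at room temperature; 460/530 nm emission ratio fitted upward versus DMSO.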

Assay [3] can be described thus: TOX21_p53_BLA_p3_viability: Viability Assessment in the Tox21 HCT-116 p53 Agonism Beta-lactamase Assay, Phase 3 (AID 2283593).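 Note: cells exposed to compound for 16 h before reading.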 A digest of the protocol:
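HCT116 cells, 4000/well, dosed 5 h after plating by pin transfer (217-fold dilution from DMSO stock) and incubated 16 h at 37C, 5% CO2. Viability read as ATP luminescence with CellTiter-Glo after 30 min at room temperature.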

For assay [4], the target named is Cellular tumor antigen p53 (Homo sapiens) (UniProt P04637). In words: TOX21_p53_BLA_p3_ratio: Tox21 HCT-116 p53 Agonism Beta-lactamase Assay, Ratio, Phase 3 (AID 2283596). An outline of the steps: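 Cells were seeded at 4000/well, rested 5 h at 37C, then dosed with DMSO compound solutions (217-fold dilution) for 16 h. CCF4-AM substrate was loaded for 2 h at room temperature, and the 460/530 nm emission ratio was fitted for gain of signal versus DMSO.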
Cellular tumor antigen p53 (Homo sapiens), sequence (P04637 whole entry, looked up): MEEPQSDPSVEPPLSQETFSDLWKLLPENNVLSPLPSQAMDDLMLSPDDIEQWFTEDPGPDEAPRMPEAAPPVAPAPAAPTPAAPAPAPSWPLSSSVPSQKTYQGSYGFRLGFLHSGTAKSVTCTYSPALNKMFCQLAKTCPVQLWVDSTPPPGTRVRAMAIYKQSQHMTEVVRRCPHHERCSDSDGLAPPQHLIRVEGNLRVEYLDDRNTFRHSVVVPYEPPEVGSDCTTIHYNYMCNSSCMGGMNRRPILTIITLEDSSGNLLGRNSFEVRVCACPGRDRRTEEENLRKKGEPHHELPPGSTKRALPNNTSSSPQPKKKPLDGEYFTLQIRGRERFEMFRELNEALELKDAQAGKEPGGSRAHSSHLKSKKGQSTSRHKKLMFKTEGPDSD

Assay [5] shares this target. In words: TOX21_p53_BLA_p5_ratio: Tox21 HCT-116 p53 Agonism Beta-lactamase Assay, Ratio, Phase 5 (AID 2283599). An outline of the steps: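 HCT-116 p53-bla cells (4000/well) plated 5 h, dosed with compound (217-fold DMSO dilution) for 16 h at 37 C; CCF4-AM substrate 2 h at room temperature. Activity is the 460/530 nm emission ratio (405 nm excitation), fitted in gain-of-signal direction versus DMSO.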

The nature of assay [6]: TOX21_p53_BLA_p5_viability: Viability Assessment in the Tox21 HCT-116 p53 Agonism Beta-lactamase Assay, Phase 5 (AID 2283600). A digest of the protocol: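 Here cell health was gauged by ATP levels in wells holding 4000 cells, each treated 16 h with DMSO-delivered compounds at 217-fold dilution; reduced luminescence marked toxicity.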
Assay [7] in a line: TOX21_p53_BLA_p2_viability: Viability Assessment in the Tox21 HCT-116 p53 Agonism Beta-lactamase Assay, Phase 2 (AID 2283591).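 Note: compound exposure lasted 16 h at 37 °C; actives lower the ATP signal meaning cytotoxicity.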 A digest of the protocol: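 HCT116 p53-bla cells, 4000/well, dosed after 5 h plating (217-fold dilution of DMSO stocks) and incubated 16 h at 37C. Viability taken as cellular ATP by CellTiter-Glo luminescence after 30 min RT; signal loss marks cytotoxicity.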

Assay [8] is described as follows: TOX21_p53_BLA_p4_viability: Viability Assessment in the Tox21 HCT-116 p53 Agonism Beta-lactamase Assay, Phase 4 (AID 2283597).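 Note: hits lower the luminescence signal meaning cytotoxicity.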 An outline of the steps: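 In this multiplexed secondary endpoint, HCT116 cells (4000 per well, compound at 5 h, 16 h treatment) received CellTiter-Glo after the beta-lactamase read. Luminescence after 30 min RT reflects ATP, and falling signal marks cytotoxicity.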

Turning to `C#CCO`, the outcome in assay [1] and in assay [2] was inactive.

In the case of `CCCCC(CC)C(=O)Cl` (stereo unspecified), the call in assay [3], in assay [4], in assay [5], in assay [6] and in assay [2] was inactive.

Regarding `CN(C)[C@@H]1C(=O)C(C(N)=O)=C(O)[C@@]2(O)C(=O)C3=C(O)c4c(O)ccc(Cl)c4[C@@](C)(O)[C@H]3C[C@@H]12`, the molecule was called inactive in assay [7], in assay [8], in assay [5] and in assay [6].

As usually defined, the AC50 is the concentration at which the activity in the assay is half-maximal. As to `OCC(c1ccc(Cl)cc1)c1ccc(Cl)cc1`, the AC50 is 80.1 µM (active) in assay [1]; 71.1 µM (active) in assay [8]; 86.8 µM (active) in assay [5]; 70.4 µM (active) in assay [6]; 85.2 µM (active) in assay [2]. Besides, the outcome in assay [3] and in assay [4] was inactive.

Turning to `CC(c1ccc(O)cc1)c1ccc(O)cc1`, the result in assay [3], in assay [4], in assay [5], in assay [6] and in assay [2] was inactive.

On to `O=C(Cc1ccccc1)OCCc1ccccc1`, for which the molecule was called inactive in assay [8], in assay [5] and in assay [6].

As to `OC[P+](CO)(CO)CO`, the outcome in assay [4], in assay [5] and in assay [2] was inactive.

For `O=[N+]([O-])c1cc([As](=O)(O)O)ccc1O`, the result in assay [3], in assay [4], in assay [5], in assay [6] and in assay [2] was inactive.

As to `OC(c1ccc(Cl)cc1)(c1ccc(Cl)cc1)c1cccnc1`, the AC50 in assay [1] was 44.3 µM (active); in assay [8] it was 60.5 µM (active); in assay [5], 72.5 µM (active); in assay [2], 70.9 µM (active). Further, the result in assay [3], in assay [4] and in assay [6] was inactive.

With `O=c1oc2ccccc2c(O)c1C(CC(O)c1ccc(-c2ccc(Br)cc2)cc1)c1ccccc1` (stereo unspecified), the outcome in assay [1], in assay [3], in assay [8], in assay [6] and in assay [2] was inactive. The half-maximal activity concentration (AC50) in assay [3] was 15.2 µM (active); in assay [4], 43.4 µM (active) and 22.3 µM (active); in assay [8], 10.4 µM (active); in assay [5] it was 27.2 µM (active) and 14.3 µM (active); in assay [6], 19.3 µM (active); in assay [2], 20.4 µM (active).

As for `CCCCOC(=O)COC(=O)c1ccccc1C(=O)OCCCC`, the outcome in assay [1], in assay [8], in assay [5], in assay [6] and in assay [2] was inactive.

For `C#C[C@]1(O)CC[C@H]2[C@@H]3CCC4=CC(=O)CC[C@]4(C)[C@H]3CC[C@@]21C`, the result in assay [1], in assay [3], in assay [4], in assay [8], in assay [5] and in assay [6] was inactive. Also, in assay [2], the outcome was inactive.

Regarding `Cc1cc(SCc2sc(-c3ccc(C(F)(F)F)c(F)c3)nc2C)ccc1OCC(=O)O`, the AC50 in assay [3] is 35.3 µM (active); in assay [4] it was 48.2 µM (active); in assay [8], 11.9 µM (active); in assay [5], 70.2 µM (active); in assay [6], 40.6 µM (active); in assay [2], 54.2 µM (active).

As to `c1ccc(-c2cccc(-c3ccccc3)c2)cc1`, the result in assay [1], in assay [3], in assay [4], in assay [8], in assay [5] and in assay [6] was inactive. In addition, the result in assay [2] was inactive.

For `CC1(C)[C@H](/C=C2\CCSC2=O)[C@@H]1C(=O)OCc1coc(Cc2ccccc2)c1`, the result in assay [1], in assay [3], in assay [4], in assay [8], in assay [5] and in assay [6] was inactive. Also, in assay [2], the AC50 was 69.3 µM (active).

As for `CCCCS(=O)(=O)Cl`, the result in assay [4], in assay [8] and in assay [6] was inactive.

Regarding `C=CCc1ccccc1O`, the result in assay [1], in assay [3], in assay [4], in assay [5] and in assay [2] was inactive.

In the case of `OCCCCO`, the molecule was called inactive in assay [7], in assay [4], in assay [8], in assay [5], in assay [6] and in assay [2].

On to `CCOC(=O)CC(=O)CCl`, for which the molecule was classed as inactive in assay [7], in assay [3], in assay [5] and in assay [2]. For the same molecule, in assay [4], the AC50 was 77.9 µM (active).

For the molecule `Cc1cc(Cl)ccc1OC(C)C(=O)O` (stereo unspecified), the result in assay [3], in assay [8], in assay [5], in assay [6] and in assay [2] was inactive.

As to `CCOP(=S)(OCC)Oc1ccc(Cl)cc1Cl`, the result in assay [7], in assay [3], in assay [4], in assay [5], in assay [6] and in assay [2] was inactive.

As to `COCCl`, the outcome in assay [1], in assay [4], in assay [8], in assay [6] and in assay [2] was inactive.

`CCOP(=S)(OCC)O/N=C(\C#N)c1ccccc1`: the outcome in assay [1], in assay [4], in assay [8], in assay [5] and in assay [2] was inactive.

`O=NN1CCOCC1`: the result in assay [1], in assay [3], in assay [4], in assay [8], in assay [5] and in assay [2] was inactive.

With `Clc1cc(C(Cl)(Cl)Cl)cnc1Cl`, the call in assay [7], in assay [3], in assay [4], in assay [5], in assay [6] and in assay [2] was inactive.
